# Tests used:
# Test in all cases: DAPPL (digital affinity profiling via proximity ligation, sequencing); 10 mM Tris-HCl pH 7.5, 50 mM NaCl, 1 mM DTT, 4% glycerol, room temperature, 30 min; GST-TFs on glutathione beads, 16-mer random dsDNA library, 0.1% formaldehyde crosslink after washing; high values mean tight binding
# Details in all cases: protein: recombinant; tags: N-terminal GST; dsDNA, one strand shown
# [1] = molecular target: T1, ELK1 (Homo sapiens, UniProt P19419 1-428)
# T1 sequence: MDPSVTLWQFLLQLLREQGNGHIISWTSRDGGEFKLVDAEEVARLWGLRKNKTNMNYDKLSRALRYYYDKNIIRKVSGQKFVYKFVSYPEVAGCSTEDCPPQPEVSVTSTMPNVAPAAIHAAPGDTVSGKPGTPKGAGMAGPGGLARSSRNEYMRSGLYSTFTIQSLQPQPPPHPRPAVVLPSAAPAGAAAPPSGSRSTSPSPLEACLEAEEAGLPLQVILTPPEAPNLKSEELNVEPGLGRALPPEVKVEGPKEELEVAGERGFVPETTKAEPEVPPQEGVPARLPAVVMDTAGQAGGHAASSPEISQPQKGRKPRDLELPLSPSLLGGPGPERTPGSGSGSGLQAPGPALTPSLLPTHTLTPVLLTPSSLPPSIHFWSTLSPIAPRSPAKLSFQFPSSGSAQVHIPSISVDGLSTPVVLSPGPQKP
# Method in brief: (§1)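 Pools were built from human transcription factors expressed in yeast as GST fusions, captured on glutathione beads and DNA-barcoded, along with a tag-only sample. Incubation with 200 nmole of a 16-mer random double-stranded DNA library lasted 30 min at room temperature in Tris/NaCl/DTT/glycerol buffer, and was followed by washing, 0.1% formaldehyde crosslinking, proximity ligation, PCR amplification and Illumina NextSeq500 sequencing. Binding signal is the quotient of each hexamer's read frequency for a factor and its frequency for the tag-only sample.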
# [2] = molecular target: T2, GABPA (Homo sapiens, UniProt Q06546 1-454)
# T2 sequence: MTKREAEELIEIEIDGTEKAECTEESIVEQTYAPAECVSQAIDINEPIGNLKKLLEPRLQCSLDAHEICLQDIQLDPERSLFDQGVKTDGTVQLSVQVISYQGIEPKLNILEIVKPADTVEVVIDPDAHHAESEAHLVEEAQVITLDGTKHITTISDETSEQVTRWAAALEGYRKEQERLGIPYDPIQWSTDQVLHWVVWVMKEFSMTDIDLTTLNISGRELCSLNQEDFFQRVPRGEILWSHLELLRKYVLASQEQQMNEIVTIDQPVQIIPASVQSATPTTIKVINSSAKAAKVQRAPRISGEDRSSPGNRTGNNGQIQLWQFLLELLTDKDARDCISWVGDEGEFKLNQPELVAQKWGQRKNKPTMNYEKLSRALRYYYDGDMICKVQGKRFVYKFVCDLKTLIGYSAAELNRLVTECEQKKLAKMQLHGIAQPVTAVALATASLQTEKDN
# Method in brief: as §1
# [3] = molecular target: T3, ERG (Homo sapiens, UniProt P11308 1-479)
# T3 sequence: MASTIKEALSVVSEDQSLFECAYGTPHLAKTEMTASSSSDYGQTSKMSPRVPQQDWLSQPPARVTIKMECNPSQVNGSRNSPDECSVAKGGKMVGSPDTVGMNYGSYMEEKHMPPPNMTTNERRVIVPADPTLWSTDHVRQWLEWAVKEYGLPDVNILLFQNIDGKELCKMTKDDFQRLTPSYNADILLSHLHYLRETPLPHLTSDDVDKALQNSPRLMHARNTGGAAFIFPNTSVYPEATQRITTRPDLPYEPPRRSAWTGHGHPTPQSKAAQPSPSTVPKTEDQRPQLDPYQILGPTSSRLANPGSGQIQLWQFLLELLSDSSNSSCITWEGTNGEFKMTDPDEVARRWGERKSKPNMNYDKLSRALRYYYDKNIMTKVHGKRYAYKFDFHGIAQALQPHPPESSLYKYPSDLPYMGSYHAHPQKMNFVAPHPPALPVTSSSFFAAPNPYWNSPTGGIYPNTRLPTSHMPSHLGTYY
# Method in brief: as §1
# [4] = molecular target: ELF1 (Homo sapiens, UniProt P32519 1-619)
# Sequence of ELF1 (P32519 whole entry): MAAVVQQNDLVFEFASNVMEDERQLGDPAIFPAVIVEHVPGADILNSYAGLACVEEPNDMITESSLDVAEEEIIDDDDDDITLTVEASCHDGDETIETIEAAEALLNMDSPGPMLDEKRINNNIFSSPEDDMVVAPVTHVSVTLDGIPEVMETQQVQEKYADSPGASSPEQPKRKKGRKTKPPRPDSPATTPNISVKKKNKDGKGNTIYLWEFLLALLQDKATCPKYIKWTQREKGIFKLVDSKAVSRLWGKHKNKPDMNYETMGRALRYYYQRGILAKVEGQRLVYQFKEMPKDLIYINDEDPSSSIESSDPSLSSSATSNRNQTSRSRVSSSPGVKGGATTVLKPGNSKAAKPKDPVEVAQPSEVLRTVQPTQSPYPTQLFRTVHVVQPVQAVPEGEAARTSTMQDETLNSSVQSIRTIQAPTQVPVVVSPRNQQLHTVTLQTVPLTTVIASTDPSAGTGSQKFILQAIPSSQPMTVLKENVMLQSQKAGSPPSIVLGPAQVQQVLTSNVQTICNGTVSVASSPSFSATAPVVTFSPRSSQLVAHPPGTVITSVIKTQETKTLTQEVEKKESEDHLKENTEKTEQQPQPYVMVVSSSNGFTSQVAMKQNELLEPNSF
# Method in brief: as §1
# [5] = molecular target: T4, EHF (Homo sapiens, UniProt Q9NZC4 1-300)
# T4 sequence: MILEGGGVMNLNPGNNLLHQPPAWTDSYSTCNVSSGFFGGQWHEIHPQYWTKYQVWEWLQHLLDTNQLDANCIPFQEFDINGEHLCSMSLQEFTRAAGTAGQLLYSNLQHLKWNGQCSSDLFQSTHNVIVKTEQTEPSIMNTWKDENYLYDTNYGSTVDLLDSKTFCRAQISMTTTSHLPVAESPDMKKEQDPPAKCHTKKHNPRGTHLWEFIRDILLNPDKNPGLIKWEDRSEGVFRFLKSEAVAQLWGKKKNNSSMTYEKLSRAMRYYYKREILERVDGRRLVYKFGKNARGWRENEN
# Method in brief: as §1
# [6] = molecular target: SPI1 (Homo sapiens, UniProt P17947 1-270)
# Method in brief: as §1
# [7] = molecular target: SPIB (Homo sapiens, UniProt Q01892 1-262)
# Sequence of SPIB (Q01892 whole entry): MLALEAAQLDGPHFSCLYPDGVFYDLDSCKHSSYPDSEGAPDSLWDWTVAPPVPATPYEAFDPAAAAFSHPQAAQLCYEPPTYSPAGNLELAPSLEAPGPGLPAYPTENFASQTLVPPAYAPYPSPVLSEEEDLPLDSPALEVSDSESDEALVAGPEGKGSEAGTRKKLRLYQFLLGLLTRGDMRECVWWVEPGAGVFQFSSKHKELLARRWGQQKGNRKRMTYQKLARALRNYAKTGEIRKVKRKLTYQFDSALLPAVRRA
# Method in brief: as §1
# [8] = molecular target: T5, FEV (Homo sapiens, UniProt Q99581 1-238)
# T5 sequence: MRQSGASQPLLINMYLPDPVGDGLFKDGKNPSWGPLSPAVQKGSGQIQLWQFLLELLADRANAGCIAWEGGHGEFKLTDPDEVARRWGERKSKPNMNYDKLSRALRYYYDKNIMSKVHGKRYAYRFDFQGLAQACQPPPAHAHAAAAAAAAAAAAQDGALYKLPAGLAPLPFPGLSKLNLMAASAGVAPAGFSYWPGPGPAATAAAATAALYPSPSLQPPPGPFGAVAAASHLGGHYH
# Method in brief: as §1
# [9] = molecular target: ETV5 (Homo sapiens, UniProt P41161 1-510)
# Sequence of ETV5 (P41161 whole entry): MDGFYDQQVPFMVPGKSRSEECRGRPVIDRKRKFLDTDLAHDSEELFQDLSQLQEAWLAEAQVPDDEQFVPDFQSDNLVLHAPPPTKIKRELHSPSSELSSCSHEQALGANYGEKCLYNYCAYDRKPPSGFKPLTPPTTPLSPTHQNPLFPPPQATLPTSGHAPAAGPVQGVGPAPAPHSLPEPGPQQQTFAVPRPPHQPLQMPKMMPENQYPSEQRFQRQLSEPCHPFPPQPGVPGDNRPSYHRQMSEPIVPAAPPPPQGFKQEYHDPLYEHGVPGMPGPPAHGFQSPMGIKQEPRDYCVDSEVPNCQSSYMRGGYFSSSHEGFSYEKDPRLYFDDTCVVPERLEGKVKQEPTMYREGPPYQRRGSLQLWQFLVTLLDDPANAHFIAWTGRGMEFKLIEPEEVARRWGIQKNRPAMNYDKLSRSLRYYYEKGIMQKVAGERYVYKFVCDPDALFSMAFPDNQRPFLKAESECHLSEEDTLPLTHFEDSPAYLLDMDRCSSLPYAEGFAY
# Method in brief: as §1
# [10] = molecular target: ELF4 (Homo sapiens, UniProt Q99607 1-663)
# Sequence of ELF4 (Q99607 whole entry): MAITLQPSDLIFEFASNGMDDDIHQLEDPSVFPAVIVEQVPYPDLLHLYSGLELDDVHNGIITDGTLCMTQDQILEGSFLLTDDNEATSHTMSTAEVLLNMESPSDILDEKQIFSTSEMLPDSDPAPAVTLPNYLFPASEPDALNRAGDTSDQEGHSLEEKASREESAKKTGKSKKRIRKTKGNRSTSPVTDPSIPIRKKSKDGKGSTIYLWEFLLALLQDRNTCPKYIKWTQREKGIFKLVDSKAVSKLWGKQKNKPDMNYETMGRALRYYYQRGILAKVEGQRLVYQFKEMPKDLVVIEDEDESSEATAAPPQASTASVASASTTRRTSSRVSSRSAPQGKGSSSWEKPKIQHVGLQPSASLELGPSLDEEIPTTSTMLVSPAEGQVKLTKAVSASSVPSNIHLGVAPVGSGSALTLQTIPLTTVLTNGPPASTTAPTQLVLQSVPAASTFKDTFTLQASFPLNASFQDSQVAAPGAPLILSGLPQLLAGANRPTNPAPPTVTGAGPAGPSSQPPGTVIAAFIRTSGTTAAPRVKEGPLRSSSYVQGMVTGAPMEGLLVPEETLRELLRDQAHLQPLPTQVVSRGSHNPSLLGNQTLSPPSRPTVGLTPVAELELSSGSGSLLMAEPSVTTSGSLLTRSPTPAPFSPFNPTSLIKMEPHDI
# Method in brief: as §1
sequence,measurement,setting,value
GGTAAA,binding signal,[1],"1.1 fold enrichment (6-mer frequency, TF over GST control)"
same,binding signal,[2],"1.07 fold enrichment (6-mer frequency, TF over GST control)"
same,binding signal,[3],"1.04 fold enrichment (6-mer frequency, TF over GST control)"
same,binding signal,[4],"1.08 fold enrichment (6-mer frequency, TF over GST control)"
same,binding signal,[5],"1.05 fold enrichment (6-mer frequency, TF over GST control)"
same,binding signal,[6],"1.04 fold enrichment (6-mer frequency, TF over GST control)"
same,binding signal,[7],"1.08 fold enrichment (6-mer frequency, TF over GST control)"
same,binding signal,[8],"1.02 fold enrichment (6-mer frequency, TF over GST control)"
same,binding signal,[9],"1.06 fold enrichment (6-mer frequency, TF over GST control)"
same,binding signal,[10],"1.04 fold enrichment (6-mer frequency, TF over GST control)"
